High-throughput results deposited in PubChem by several laboratories.
Sampled rows, rich in hits. Any-hit rate of the full collection: about 4%.
Beta cell apopt: blocks beta cell apoptosis; INS-1E cytokine-induced death, ATP luminescence, 48 h; percent of positive-control rescue, neutral wells zero; protection from apoptosis, % (test concentration not listed); 0.8% of 300,000 active; AID 435005;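 active = Every replicate reaches about 75%, or at least half do and their mean reaches it too, limit read from the data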;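 also: 0% = cytokine-treated negative control wells and 100% = positive control rescue; higher means more ATP so stronger rescue from cytokine killing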
Gli-Sufu block: Gli-Sufu pathway antagonism; Sufu-KO-LIGHT fibroblasts, Gli luciferase reporter luminescence; 0.74% of 340,000 active; AID 588413; inhibition, % at 5 µM;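 active = inhibition above about 55%, limit read from the data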;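 also: 0% = DMSO-treated cells and 100% = wells with medium but no cells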
Mdm2 MdmX PPI: inhibitors of human Mdm2/MdmX interaction | SaOS-2 split-luciferase Mdm2/MdmX complementation, luminescence | inhibition, % at 8 µM | 3% of 330,000 active | AID 485346;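 active = inhibition of at least 50% at 8 µM in the primary screen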
CSC inhib: blocks cancer stem cells. cancer stem cell-like cells viability, luminescence. inhibition, % at 7.5 µM. 1.1% of 300,000 active. AID 2717; in the data active = inhibition above about 75%; tested in HMLE shEcad cells
PAX8 reporter: inhibitors of PAX8 transcriptional activity in RMG-I cells; inhibition, % at 12.6 µM; AID 652154; 1.2% of 360,000 active; RMG-I TPO-luciferase reporter, SteadyGlo, 24 h;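 active = mean replicate inhibition at least 60% with every replicate also reaching 60%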;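 also: luciferase light reporting Pax8 driven TPO promoter activity; plate controls were median of neutral control wells for no effect and mitoxantrone controls for full effect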
Shn3 3UTR inh: reduces Shn3 3'UTR luciferase signal in osteoblasts; Clone20 osteoblast Shn3 3'UTR firefly luciferase, 24 h; inhibition, % at 12.5 µM; 0.52% of 360,000 active; AID 588674;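 active = mean inhibition of at least 75% with every replicate also reaching 75%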;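 also: 0% = median of neutral control wells and 100% = pilot-screen positive control compound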
Mdm2-MdmX conf: human Mdm2/MdmX binding inhibition, confirmed. shares compounds with Mdm2 MdmX PPI. luminescent assay. inhibition, % at 8 µM. 55% of 10,000 active. AID 489028; in the data active = inhibition above about 40%
FLuc counter: full-length luciferase inhibition in Mdm2/MdmX counter-screen | AID 504607 | shares compounds with Mdm2 MdmX PPI | SaOS-2 full-length luciferase counterscreen, luminescence | 77% of 6,200 active | inhibition, % at 8 µM;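 active = mean inhibition at 8 µM reaching about 37%, which flags the compound as non-specific, limit read from the data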;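 also: p53-null SaOS-2 cells with luciferase driven by a doxycycline-inducible promoter; compound on cells about two nights before reading with doxycycline added after day one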
The depositor's hits bear a star; ? = inconclusive; . = no result shown.

SMILES	Beta cell apopt	Gli-Sufu block	Mdm2 MdmX PPI	CSC inhib	PAX8 reporter	Shn3 3UTR inh	Mdm2-MdmX conf	FLuc counter
Cc1oc(-c2ccccc2Cl)nc1CSCC(=O)N1CCCC1	-4	12	78*	34	14	-15	84*	26
Cc1ccc(OCCN2C(=O)C(=O)c3cc(C)ccc32)cc1	15	33	62*	?	5	8	61*	79*
Cc1ccc2nc3c(c(Nc4cccc(O)c4)c2c1)CCC3	20	9	60*	37	15	17	34	.
COc1ccc(NC(=O)C#Cc2ccccc2)cc1OC	-11	14	57*	19	28	-4	34	.
Cc1ccc(NC(=O)Nc2nnc(-c3ccncc3)s2)cc1C	.	-13	94*	36	-42	-11	56*	23
S=C(Nc1ccccc1Cl)N1CCCCCC1	1	-3	-18	-4	-21	54	.	.
CCCCn1c(=N)n(CC(O)COc2ccc(C)cc2)c2ccccc21 (stereo unspecified)	18	27	58*	16	.	78	31	.
Cc1ccc(Nc2nnc(SCc3nc4ccccc4c(=O)[nH]3)s2)cc1	58	3	66*	-4	11	.	40*	17
COc1cc(OC)cc(C(=O)NC(=S)Nc2cc3oc4ccccc4c3cc2OC)c1	27	4	72*	.	-14	9	4	.
Cc1noc(C)c1S(=O)(=O)Nc1ccc2c(c1)C(=O)N([C@H](C)CO)C[C@H](C)[C@@H](CN(C)S(=O)(=O)c1cccs1)O2	.	.	.	.	-19	.	.	.
CC(C)c1c(C(=O)N/N=C/c2ccccc2OCc2c(F)cccc2Cl)nnn1-c1nonc1N	18	-4	57*	65	14	24	52*	55*
O=[N+]([O-])c1cc(-c2nc(-c3ccncc3)no2)ccc1Cl	3	-15	99*	36	-2	-3	81*	23
c1cncc(C2Nc3ccccc3-c3nc4ccccc4n32)c1 (stereo unspecified)	-7	-26	53*	47	.	1	52*	64*
CCN(Cc1ccccc1)S(=O)(=O)c1ccc(C(=O)N(CCCN(C)C)c2nc3cc(C)cc(C)c3s2)cc1	.	25	98*	102*	23	2	55*	68*
CCN(CC)CCN(C(=O)/C=C/c1cccs1)c1nc2ccc(C)cc2s1	20	-2	65*	-33	7	-5	20	.
Cc1ccc(-n2cc(C(=O)c3ccc(N4CCN(C)CC4)cc3)nn2)cc1Cl	-2	-2	98*	.	8	-15	4	.
C[C@H](CO)N1C[C@H](C)[C@H](CN(C)S(=O)(=O)CC(F)(F)F)OCc2ccccc2-c2ccccc2C1=O	.	.	.	.	5	.	.	.
CC(C)NC(=O)Nc1ccc2c(c1)C(=O)N([C@@H](C)CO)C[C@@H](C)[C@H](CN(C)Cc1ccncc1)OCCCC[C@H](C)O2	.	.	.	.	-16	.	.	.
O=C(Cc1ccccn1)N[C@H]1CC[C@@H](CCNC(=O)c2cc(Cl)cc(Cl)c2)O[C@@H]1CO	.	.	.	.	8	.	.	.
C[C@@H]1CN([C@H](C)CO)S(=O)(=O)c2ccc(/C=C/c3ccccc3)cc2O[C@@H]1CN(C)C(=O)Nc1cc(F)ccc1F	.	.	.	.	43	.	.	.
N#Cc1cc([N+](=O)[O-])ccc1Oc1cccc(/C=N/NC(=O)c2cccc(Cl)c2)c1	5	8	62*	36	.	8	22	.
COc1ccc2cc3c(N)nn(C(=O)c4ccccc4[N+](=O)[O-])c3nc2c1	-22	-24	93*	-1	-18	13	87*	51*
CCOc1ccc(OCc2cccc(C(=O)O)c2)cc1	13	-104	61*	49	.	89*	94*	7
COc1ccc(NC(=O)Nc2ccc3c(c2)C(=O)N([C@@H](C)CO)C[C@@H](C)[C@H](CN(C)Cc2ccccc2)OCCCC[C@H](C)O3)cc1	.	.	.	.	-17	.	.	.
CC=Cc1ccc2n(c1=O)C[C@@H]1[C@@H](CO)[C@H](C(=O)N3CCCCC3)[C@H]2N1Cc1ccccn1 (mixture of isomers)	.	.	.	.	-9	.	.	.
SMILES	Beta cell apopt	Gli-Sufu block	Mdm2 MdmX PPI	CSC inhib	PAX8 reporter	Shn3 3UTR inh	Mdm2-MdmX conf	FLuc counter
CN1c2ccccc2C(C)(C)C12C=Nc1c(ccc3ccccc13)O2 (stereo unspecified)	1	-11	44	23	.	-29	.	.
O=C(CN1C(=O)c2ccccc2S1(=O)=O)c1ccc2c(c1)OCCO2	-2	94*	98*	-6	105*	.	99*	56*
CC(C)(C)N(Cc1cc2ccccc2[nH]c1=O)C(=O)C1CCCCC1	-4	-4	62*	5	25	-18	64*	89*
O=C(C[C@H]1CC[C@H](NC(=O)Nc2ccc(C(F)(F)F)cc2)[C@@H](CO)O1)NCCN1CCCC1	.	.	.	.	-2	.	.	.
Nc1nc(CCl)nc(Nc2cccc3ccccc23)n1	-6	5	97*	3	123*	1	98*	61*
C[C@H]1CN([C@@H](C)CO)C(=O)Cc2cc(NS(=O)(=O)c3cccs3)ccc2O[C@@H]1CN(C)S(=O)(=O)c1cccs1	.	.	.	.	1	.	.	.
O=C(C[C@H]1CC[C@H](NC(=O)Nc2cc(F)ccc2F)[C@H](CO)O1)NCCCN1CCOCC1	.	.	.	.	1	.	.	.
Cc1ccc(N2CCN(CC(O)COc3cccc4ccccc34)CC2)cc1 (stereo unspecified)	-1	-1	-27	2	-9	-4	.	.
